TGFb inhibitor: qHTS for Inhibitors of TGF-b | 410,000 tested, 1.2% active | HepG2 CAGA-GFP TGF-b/SMAD3 reporter, GFP fluorescence, 18 h; TGF-beta stimulated, 500 pg/mL final | AID 588855, 2011 | Potency, µM (doses to about 46.1 µM), for inactives: at the highest dose activity, negative = inhibition, actives largely listed as inhibitors; also: % is scaled to controls: 0 for no effect and ±100 for the full control effect; nearly all actives have a fitted effect of over 65% in size
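HEPG2 CAGA-GFP cells (1000/well, DMEM with 1% FBS) were pre-incubated 2 h at 37 degrees C, given compound by pin tool, then stimulated with TGF-beta at 500 pg/mL final for 18 h before per-cell GFP fluorescence imaging.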
ATXN2 expr inh: Primary qHTS for Inhibitors of ATXN expression | HEK-293 ATXN2-luciferase reporter, luminescence, 24 h | 360,000 tested, 0.72% active | AID 1745845, 2022 | Potency, µM (highest dose often 57 µM), for inactives: at the top dose activity change, negative = inhibition, hits mostly inhibitors; also: % is scaled to controls: 0 for no effect and ±100 for the full control effect; nearly all actives have a fitted effect of over 55% in size
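ATXN2-luciferase reporter cells (luciferase flanked by upstream and downstream ATXN2 gene portions) were treated 24 h at 37 °C with compounds at up to 57 uM. SteadyGlo luminescence gave expression; GF-AFC fluorescence gave viability.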
ATXN viability: Viability Counterscreen for Primary qHTS for Inhibitors of ATXN expression. 400,000 tested, 0.49% active. S2 cells (HEK-293 line with an ATXN2-luciferase reporter) viability, CellTiter-Fluor protease fluorescence, 24 h. Potency, µM (doses to about 56.7 µM), most hits filed as cytotoxic; also: nearly all actives have a fitted effect of over 40% in size
TDP1 cell noCPT: qHTS for Inhibitors of human tyrosyl-DNA phosphodiesterase 1 (TDP1): qHTS in cells in absence of CPT | DT40 Tdp1-/- hTDP1 cells, no CPT, ATP luminescence, 48 h | 420,000 tested, 15% active | Potency, µM (highest dose often 46.2 µM), inactives show top-dose activity change, negative = growth inhibition, hits mostly inhibitors; also: % is scaled to controls: 0 for no effect and ±100 for the full control effect; nearly all actives have a fitted effect of over 55% in size
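Growth of hTDP1-complemented DT40 Tdp1-knockout cells is measured by ATP luminescence after at least 48 hr compound exposure at 37 °C, with DMSO substituting for the 20 nM CPT used in the parallel screen.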
HepG2 viability: qHTS for Inhibitors of TGF-b: Cytotox Counterscreen | 410,000 tested, 0.76% active | HepG2 CAGA-GFP viability, ATP luminescence, 18 h | Potency, µM (titrated, usually from 46.1 µM), inactives show at the highest dose activity change, negative = cytotoxicity, usual class: cytotoxic
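CellTiter-Glo luminescence gave cytotoxicity after 18 hours at 37 degrees C. The cells were HepG2 CAGA-GFP in 1% FBS DMEM, stimulated with 500 pg/mL TGF-beta after compound addition. %Activity was normalised to no-cell wells (complete cell-killing) and DMSO (no toxicity), and curves were fitted and classified.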
TDP1 cell CPT: qHTS for Inhibitors of human tyrosyl-DNA phosphodiesterase 1 (TDP1): qHTS in cells in presence of CPT | AID 686979, 2013 | 420,000 tested, 12% active | Potency, µM (titrated, usually from 46.2 µM), inactives show at the highest dose activity change, negative = growth inhibition, actives largely listed as inhibitors | chicken DT40 Tdp1-/-;hTDP1 cells + 20 nM CPT, ATP luminescence, 48 h; also: % is scaled to controls: 0 for no effect and ±100 for the full control effect; nearly all actives have a fitted effect of over 55% in size
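Chicken DT40 Tdp1-/- cells stably complemented with human TDP1 were seeded at 400 cells/well in medium containing 20 nM camptothecin, exposed to pin-transferred compounds, and grown at 37 °C for at least 48 hr. Viability was read as ATP luminescence.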
An asterisk follows results filed as active; [ ] = dose if it differs, or a comment. An excerpt weighted towards active compounds, which were near 17% of everything screened. Calls follow the shape of the dose curve; as a rule, active = well fitted curve in the direction sought with a large enough effect; inconclusive = small, poorly fitted or top-dose-only effect, or another doubt; inactive = no such curve, though single readings can be large; an effect the other way counts as inactive or inconclusive. Potency is read from the fitted curve at half-maximal effect.

How did O=C1OCCN1C(=O)[C@H]1[C@H](c2ccccc2)C(c2ccc(F)cc2)=NN1c1ccc(Br)cc1 do in these assays?
TGFb inhibitor: inconclusive; ATXN2 expr inh: -3%; TDP1 cell noCPT: inconclusive; HepG2 viability: -25%; TDP1 cell CPT: inconclusive

What do the screens show for `CCC(Sc1nc2n[nH]c(C)c2c(=N)n1-c1ccc(C)c(Cl)c1)C(=O)N1CCOCC1` (centres undefined)?
TGFb inhibitor: 6%; ATXN2 expr inh: -13%; ATXN viability: inactive; TDP1 cell noCPT: inconclusive; HepG2 viability: -36%; TDP1 cell CPT: inconclusive

What do the screens show for `COc1cc2c(cc1OC)C(C)N(C(=O)Nc1cc(C)cc(C)c1)CC2` (centres undefined)?
TGFb inhibitor: -22%; ATXN viability: inconclusive; TDP1 cell noCPT: 2.6µM*; HepG2 viability: -17%; TDP1 cell CPT: 3.3µM*

What do the screens show for `O=C(c1ccccc1)N1CCN(c2ncnc3c2cnn3-c2ccccc2)CC1`?
TGFb inhibitor: -4%; ATXN2 expr inh: 9%; ATXN viability: inactive; TDP1 cell noCPT: 21µM*; HepG2 viability: -19%; TDP1 cell CPT: 23µM*

Results for CCOc1ccc(NS(=O)(=O)c2ccc3c(c2)CCN3C(=O)C2CCC2)cc1 ?
TGFb inhibitor: inconclusive; ATXN2 expr inh: -12%; ATXN viability: inactive; TDP1 cell noCPT: inconclusive; HepG2 viability: -26%; TDP1 cell CPT: inconclusive

Results for CN1CCN(C(=O)c2ccc3c(=O)n(Cc4ccc(Cl)cc4)c(=S)[nH]c3c2)CC1 ?
TGFb inhibitor: -27%; ATXN2 expr inh: -3%; ATXN viability: inactive; TDP1 cell noCPT: inconclusive; HepG2 viability: -40%; TDP1 cell CPT: 21µM*

Results for O=C(N/N=C/C=C/c1cccc([N+](=O)[O-])c1)c1ccncc1 ?
TGFb inhibitor: 14%; ATXN2 expr inh: -3%; ATXN viability: inconclusive; TDP1 cell noCPT: inconclusive; HepG2 viability: 5%; TDP1 cell CPT: inconclusive

Results for Cc1cccc(C)c1NC(=O)C1(C)CSCC(=O)N1Cc1ccco1 (centres undefined) ?
TDP1 cell noCPT: 22%; TDP1 cell CPT: 4%

How did COc1cc2nc(N(C)C)c(CNCc3nonc3C)cc2c(OC)c1OC do in these assays?
ATXN viability: inactive; TDP1 cell noCPT: -13%; TDP1 cell CPT: 5%[9.04 µM]

What do the screens show for `CC(=O)c1ccc(N2CCN(C(=O)c3ccc(-c4ccccc4)cc3)CC2)cc1`?
TGFb inhibitor: -19%; ATXN2 expr inh: -15%; ATXN viability: inactive; TDP1 cell noCPT: 13µM*; HepG2 viability: -8%; TDP1 cell CPT: inconclusive

Results for Cc1ccc2nc(N3CCN(S(=O)(=O)c4ccc(C)c(Cl)c4)CC3)c(C#N)cc2c1 ?
TGFb inhibitor: -7%; ATXN2 expr inh: -12%; ATXN viability: inactive; TDP1 cell noCPT: 21µM*; HepG2 viability: 6%; TDP1 cell CPT: 21µM*

What do the screens show for `CN(C(=O)CSc1nc2ccc(NC(=O)COc3ccc(F)cc3)cc2s1)c1ccccc1`?
TDP1 cell noCPT: 4.6µM*; HepG2 viability: -9%; TDP1 cell CPT: 5.8µM*

Results for COc1ccc(NC(=O)NC(C(F)(F)F)C(F)(F)F)cc1 ?
TGFb inhibitor: 14%; ATXN2 expr inh: -5%; ATXN viability: inactive; TDP1 cell noCPT: inconclusive; HepG2 viability: 20%; TDP1 cell CPT: -7%

Results for COc1cccc(N2CC(NS(=O)(=O)c3ccc4ccccc4c3)CC2=O)c1 (centres undefined) ?
TGFb inhibitor: -11%; ATXN2 expr inh: -21%; ATXN viability: inactive; TDP1 cell noCPT: 29µM*; HepG2 viability: -5%; TDP1 cell CPT: -15%
